Results filed as inconclusive are left out. The source made the active and inactive calls. Calls follow the shape of the dose curve; as a rule, active = well fitted inhibition curve with a large enough effect; inconclusive = small, poorly fitted or top-dose-only effect, or effect the other way; inactive = no such curve, though single readings can be large or run the other way.
Test: Concentration response confirmation VP16 counterscreen for inhibitors of ROR gamma transcriptional activity; also: nearly all actives have a fitted effect of over 70% in size
Details: Drosophila S2 Gal4-VP16 UAS-luciferase, luminescence, 20 h; series mostly up to 46.1 µM; activity change, negative = inhibition: at the top concentration
Outline: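 Luciferase counterscreen: UAS-driven Photinus reporter in S2 cells expressing copper-inducible Gal4-VP16 fusion, 600 cells/well. Induced with copper sulfate (700 uM final) 1 hr after compound, incubated 20 hr at ambient temperature before luminescence detection.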
% is scaled to controls: 0 for no effect and ±100 for the full control effect; potency is read from the fitted curve at half-maximal effect.

SMILES | activity change, negative = inhibition | Potency
CCOC(=O)Cc1nnc(Nc2ccc(C(=O)NC)cc2)c2ccccc12 | -10.9% (inactive) | 
Cc1c(CCC(=O)N[C@@H](CC(C)C)C(=O)O)c(=O)oc2cc3oc4c(c3cc12)CCCC4 |  | 4.99 µM (active)
O=C(c1cc(-c2ccc(Cl)cc2)n[nH]1)N1CCc2ccccc2C1 | -9.01% (inactive) | 
Cc1nc2c(-c3ccccc3)cnn2c(N)c1-c1ccccc1 |  | 11.2 µM (active)
CN(C)S(=O)(=O)c1ccc(NC(=O)/C=C/c2ccccc2Cl)cc1 | -7.71% (inactive) | 
CCC(C)NC(=O)CSc1nnc(-c2cc(-c3ccc(C)cc3)nc3ccccc23)n1N (stereo not given) | 2.63% (inactive) | 
Cc1nc2c(-c3ccc(F)cc3)cnn2c(N)c1-c1ccccc1 |  | 0.281 µM (active)
COc1cc(OC)c(C2=NOC(C(=O)NCc3cccnc3)C2)cc1Cl (stereo not given) | 4.77% (inactive) | 
COc1cccc(-c2cc(C(=O)N3CCc4ccccc4C3)[nH]n2)c1 | -10.7% (inactive) | 
O=C(CSc1nc2ccc(NC(=O)CSc3nnnn3Cc3ccccc3)cc2s1)Nc1ccccc1 | 6.86% (inactive) | 
CCn1nc(C)c(CN2CCC(n3nccc3NC(=O)c3ccc4c(c3)OCO4)CC2)c1C | -1.39% (inactive) | 
C=C(C)c1cccc(C(C)(C)NC(=O)N2CCN(CC)CC2)c1 | -13.2% (inactive) | 
CC(C)CC(=O)NS(=O)(=O)c1ccc(N)cc1 | -12.3% (inactive) | 
Cc1nnc(SCC(=O)Nc2ccc(S(=O)(=O)Nc3ccc(Cl)nn3)cc2)s1 | -1.14% (inactive) | 
COc1ccc(OC)c(NC(=S)N(CCc2c(C)[nH]c3ccccc23)Cc2cccs2)c1 | 11.4% (inactive) | 
COc1cccc(/C=C2\SC(=S)N(CCCC(=O)N3CCCC3)C2=O)c1 | 11.6% (inactive) | 
OCCNc1nc2ccccc2n1-c1ncnc2sc3c(c12)CCC3 |  | 15.8 µM (active)
CN(Cc1ccccc1)c1ncnc2ccc(Br)cc12 | -13.1% (inactive) | 

SMILES | activity change, negative = inhibition | Potency
COC1CCCCC1Nc1cc(C)ccc1C (stereo not given) | -4.68% (inactive) | 
CCOC(=O)c1sc(NC(=O)c2sc(C)nc2C)nc1C | -0.602% (inactive) | 
COC(=O)c1ccc(OCC(=O)c2ccc(O)cc2O)cc1 |  | 1.58 µM (active)
Cc1cccc(-c2ocnc2C(=O)Nc2ccccc2NC(=O)c2ccccn2)c1 |  | 7.91 µM (active)
CCN1CCCc2cc(CN(CCN3CCOCC3)C(=S)Nc3ccccc3C)ccc21 |  | 15.8 µM (active)
CC(C)(C)c1cc(C(=O)N2CCc3ccccc32)ccn1 | 4.76% (inactive) | 
O=C(/C=C/c1c(F)cccc1Cl)N1CCc2ccccc2C1 | 7.93% (inactive) | 
COc1ccc(OC)c(/C=C2\SC(=S)N(C(C(=O)O)c3ccccc3)C2=O)c1 (stereo not given) | -2.55% (inactive) | 
O=S(=O)(NCc1ccccn1)C(F)(F)F |  | 25 µM (active)
COc1ccc(C(CNC(=S)NCc2ccccc2)N2CCCC2)cc1 (stereo not given) | 10.3% (inactive) | 
CCC(C)[C@H](NC(=O)NCc1ccco1)C(=O)O (stereo not given in full) | -8.74% (inactive) | 
Cc1ccc(NC(=S)NCCN(C2CCCCC2)C2CCCC2)cc1C |  | 22.3 µM (active)
NC(=O)/C=C/C(=O)Nc1ccc(Cl)cc1 |  | 8.88 µM (active)
Oc1ccc(COCc2ccccc2)c2cccnc12 |  | 2.5 µM (active)
O=C1CC(c2ccc(F)cc2)CC(O)=C1C1NCCc2ccccc21 (stereo not given) | 1.75% (inactive) | 
CCOC(=O)[C@@H]1[C@H]2COc3ccc(Br)cc3[C@@H]2N2C(=O)N(c3ccccc3)C(=O)[C@@]12C | 17.3% (inactive) | 
S=c1[nH]nc(-c2cc(-c3ccccn3)nc3ccccc23)o1 | 20.8% (inactive) | 

From PubChem BioAssay AID2763 (National Center for Advancing Translational Sciences (NCATS), 2010)
